Laboratory results as given in PubChem BioAssay (Tox21).
Results filed as inconclusive are left out. Values without a mark were called inactive. Active and inactive are the calls of the source. Calls follow the shape of the full dose curve.
% is scaled to controls: 0 for no effect and ±100 for the full control effect.

Test: qHTS assay to identify small molecule agonists or antagonists of the thyroid stimulating hormone receptor (TSHR) signaling pathway - wild type cell line counter screen (AID 1259384)
Details: HEK293 wild type, cAMP HTRF counter-screen, active compounds read high; series mostly up to 92.4 µM
From the text: U.S. Tox21 Program National Center for Advancing Translational Sciences [NCATS] NIH Chemical Genomics Center [NCGC] U.S. Environmental Protection Agency [EPA] National Institutes of Environmental Health Sciences [NIEHS] National Toxicology Program [NTP] U.S. Food and Drug Administration [FDA] Tox21 Assay Overview: TSHR is the receptor for thyrotropin (thyroid stimulating hormone or TSH), a member of the glycoprotein hormone family. TSH is released by the anterior pituitary gland and is the main regulator of thyroid gland growth and development. Upon binding circulating thyrotropin, a G-protein signal cascade activates adenylyl cyclase and […] cAMP concentration is increased. cAMP is a key second messenger involved extensively in cellular signal transduction pathways associated with the majority of G-protein coupled receptors (GPCRs). The activation of these GPCRs by neurotransmitters, lipids, nucleotides, peptides and hormones results in the activation or the inhibition of plasma membrane-bound adenylate cyclase through heterotrimeric G-proteins. A cell-based TSHR-Hek293 assay can be used to identify TSHR agonists. To eliminate the false positive compounds identified from screening a cell-based TSHR-Hek293 cell line, cAMP assay in a wild type Hek293 cells was used as a counter screening.
Tox21 Assay Protocol Summary: Hek293 cells (wild type) were dispensed at 800 cells/4 uL/well in 1536-well white plates using a Multidrop dispenser. After the assay plates were incubated at a 37 C/5% CO2 incubator for 18 hrs, 23 nL of compounds dissolved in DMSO, positive controls or DMSO only was transferred to the assay plate by a pin tool, followed by 1 ul medium containing Ro20-1724. After 30 min of incubation at room temperature, 2.5 ul/well of cAMP-d2 and 2.5 ul/well of anti-cAMP-cryptate were added respectively into the assay plates using a Flying Reagent Dispenser. The plates were incubated at room temperature for 1 hr. The fluorescence intensity in the plates was measured using an Envision plate reader. Each test compound was measured at 15 concentrations and in triplicates.
With `CC(C)=CCC[C@H](C)CCO` the outcome was “inactive”.
In the case of `O=C(OCCOCCOCCOC(=O)c1ccccc1)c1ccccc1`, the outcome is reported as “inactive”.
With `O=C(Nc1ccc2c(c1)Cc1ccccc1-2)C(F)(F)F` the outcome was “inactive”.
For `O=C(OCCCCCOC(=O)c1ccccc1)c1ccccc1`, the outcome was “inactive”.
For `CCOc1ccc2c(c1)C(C)CC(C)(C)N2` (stereo not given), the outcome was “inactive”.
With `CCc1c(C)[nH]c2c1C(=O)C(CN1CCOCC1)CC2` (stereo not given) the outcome was “inactive”.
With `Cc1nc2sccn2c(=O)c1CCN1CCC(=C(c2ccc(F)cc2)c2ccc(F)cc2)CC1` the outcome was “inactive”.
For `CC(C)(C)c1cc(C=O)cc(C(C)(C)C)c1O`, the outcome was “inactive”.
In the case of `S=c1[nH][nH]c(=S)s1`, the outcome is reported as “inactive”.
In the case of `NC(=O)c1ccccc1`, the outcome is reported as “inactive”.
With `CCCCOC(=O)C(C)Oc1ccc(Oc2ccc(C(F)(F)F)cn2)cc1` (stereo not given) the outcome was “inactive”.
With `O=C1c2ccccc2C(=O)C1c1ccc2cc(S(=O)(=O)O)cc(S(=O)(=O)O)c2n1` the outcome was “inactive”.
In the case of `CCc1ccc2c(c1)C(=O)c1ccccc1C2=O`, the outcome is reported as “inactive”.
In the case of `CCCCCCCCC(=O)OCC(C)OC(=O)CCCCCCCC` (stereo not given), the outcome is reported as “inactive”.
For `C[C@H](N)C(=O)N[C@@H](C)C(=O)NC1[C@H]2CN(c3nc4c(cc3F)c(=O)c(C(=O)O)cn4-c3ccc(F)cc3F)C[C@@H]12` (stereo not given in full), the outcome was “inactive”.
In the case of `OCCCO`, the outcome is reported as “inactive”.
In the case of `CCOc1cc(OCC)c(C(C)=O)cc1OCC`, the outcome is reported as “inactive”.
For `O=C(O)c1ccncc1`, the outcome was “inactive”.
For `O=C(Cl)c1ccc(F)c(Cl)c1`, the outcome was “inactive”.
Compound `CCCCCCCCCCCCCCCCCCCl` has a cAMP activity change of -0.012% [at 8.39 µM].
For `Nc1ccc(F)cc1F`, the outcome was “inactive”.
In the case of `CCC1=C(C)CN(C(=O)NCCc2ccc(S(=O)(=O)NC(=O)NC3CCC(C)CC3)cc2)C1=O` (stereo not given), the outcome is reported as “inactive”.
With `Cc1c(Cl)cccc1Nc1ccccc1C(=O)O` the outcome was “inactive”.
For `OCCc1ccncc1`, the outcome was “inactive”.
In the case of `CC(C)(C)c1ccc(CCC=O)cc1`, the outcome is reported as “inactive”.
In the case of `CCOc1ccccc1O`, the outcome is reported as “inactive”.
For `C=CC(=O)NC(C)(C)C`, the outcome was “inactive”.
With `Cc1c(-c2cccnc2)c2ccccc2n1CCCCC(=O)O` the outcome was “inactive”.
In the case of `CCc1ccc(C(=O)C(C)CN2CCCCC2)cc1` (stereo not given), the outcome is reported as “inactive”.
For `NC(=O)c1ccccc1C(N)=O`, the outcome was “inactive”.
In the case of `C=CC(=O)OCCCCCCCCCC`, the outcome is reported as “inactive”.
With `CCCCC(CC)COCCC#N` (stereo not given) the outcome was “inactive”.
For `CCCCCO`, the outcome was “inactive”.
With `COc1ccc(/C(C)=C/C(=O)O)c(OC)c1` the outcome was “inactive”.
With `CC(=O)c1ccc(Cl)c(Cl)c1Cl` the outcome was “inactive”.
With `O=[N+]([O-])c1ccc(Cl)cc1Cl` the outcome was “inactive”.
For `CCCCCCCCCCCCN1CCOCC1`, the outcome was “inactive”.
In the case of `OCCOc1cccc(OCCO)c1`, the outcome is reported as “inactive”.
In the case of `O=C(NC1CCN(CCc2c[nH]c3ccccc23)CC1)c1ccccc1`, the outcome is reported as “inactive”.
For `CCN(CCCCOC(=O)c1ccc(OC)c(OC)c1)C(C)Cc1ccc(OC)cc1` (stereo not given), the outcome was “inactive”.
